Experimental data: the supplement of paper PMC10849652
About 7,900 targets were measured; listed, in parts, are those with a hit and a random draw of the rest. About 0.6% of all pairs of compound and target were hits.

Columns and labels:
Assay in all cases: log2 fold change, soluble protein after heating vs DMSO (PISA); higher = thermal stabilisation; K562 cells, 10 uM, 30 min; active = over 0.2 and 3.5 SD of the protein, either way, in both replicates (recomputed)
[1] = compound: C#Cc1cccc(Nc2ncnc3cc(OCCOC)c(OCCOC)cc23)c1 [erlotinib]
How it was run: (§1)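 K562 cells at 2×10^6 cells/mL were given 10 μM compound for 30 min. Aliquots then went through 3 min of heating across 48°C-58°C, were pooled, and were extracted in PBS with 0.5% NP-40 at 4°C, and the supernatant after 21,000xg for 90 min was quantified by TMTpro 16plex LC-MS/MS with channel sums equalised. Thermal stability relative to control samples, from duplicates, is given as log2 fold change.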

[2] = compound: C/C(=N\NC(=O)C1=CC(=CC=C1)S(=O)(=O)N2CCOCC2)/C3=C(C=CC(=C3)Cl)O
How it was run: as §1

[3] = compound: C1=CC(=C(C=C1Cl)C2=NC3=NC=CN=C3C(=N2)NC4=CC=NC=C4)F
How it was run: as §1

[4] = compound: C1=CC(=CC=C1C2=NC3=C(N2)C=C(C=C3)C(=O)N)OC4=CC=C(C=C4)Cl
How it was run: as §1

[5] = compound: C1=CC2=C(C=CC(=C2)/C=C\3/C(=O)NC(=NCC4=CC=CS4)S3)N=C1
How it was run: as §1

[6] = compound: C1=CC2=NC=CN=C2C=C1/C=C/3\C(=O)NC(=O)S3
How it was run: as §1

[7] = compound: C1=CC=C2C(=C1)C3=NNC4=CC=CC(=C43)C2=O
How it was run: as §1

[8] = compound: C1CCN(C1)C(=O)NC2=CC=CC(=C2)NC3=NC=C(C(=N3)NCCC4=CN=CN4)Br
How it was run: as §1

[9] = compound: C1CN(CCC1(CC2=CC=C(C=C2)Cl)N)C3=NC=NC4=C3C=CN4
How it was run: as §1

[10] = compound: C1COCCN1CCN2C3=CC=CC=C3N=C2NC(=O)C4=CC(=CC=C4)[N+](=O)[O-] [IRAK-1-4 Inhibitor I]
How it was run: as §1

[11] = compound: C=CC(=O)N1CCC[C@@H](n2nc(-c3ccc(Oc4ccccc4)cc3)c3c(N)ncnc32)C1 [ibrutinib]
How it was run: as §1

[12] = compound: CC(=O)c1cnc2ccc(-c3cc(Cl)c(O)c(Cl)c3)nc2c1N[C@H]1CC[C@H](CN(C)C)CC1
How it was run: as §1

[13] = compound: CC(C)(O)CC(=O)NCCn1ccc2ncnc(Nc3ccc(Oc4cccc(C(F)(F)F)c4)c(Cl)c3)c21
How it was run: as §1

[14] = compound: CC(C)C1=C2N=C(C=C(N2N=C1)NCC3=CC=CC=C3)NCCCCCCN
How it was run: as §1

[15] = compound: CC(C)N(C[C@H]1O[C@@H](n2cnc3c(N)ncnc32)[C@H](O)[C@@H]1O)[C@H]1C[C@@H](CCc2nc3cc(C(C)(C)C)ccc3[nH]2)C1 [pinometostat]
How it was run: as §1

[16] = compound: CC1=C(C(CC(=O)N1)C2=CC=C(C=C2)C(F)(F)F)C(=O)NC3=C(C=C4C(=C3)C=NN4)F
How it was run: as §1

[17] = compound: CC1=C(C2=C(C=C1)C(=O)C3=CC=CC=C3N2CCCN)C
How it was run: as §1

[18] = compound: C1=CC=C(C=C1)C2=NC(=C(N2)C3=CC=NC=C3)C4=CC(=C(C=C4)Cl)O
How it was run: as §1

[19] = compound: CC(C)(C)Cn1c(N)nc2ccc(-c3[nH]c(C(C)(C)C)nc3-c3ccc(F)cc3)nc21 [ralimetinib]
How it was run: as §1

[20] = compound: CC(C)C[C@@H](C=O)NC(=O)[C@H](CC(C)C)NC(=O)[C@H](CC(C)C)NC(=O)OCc1ccccc1
How it was run: as §1

Measured: log2 fold change

NAGPA (UniProt Q9UK23)
UniProt Q9UK23, sequence (Q9UK23 whole entry, looked up): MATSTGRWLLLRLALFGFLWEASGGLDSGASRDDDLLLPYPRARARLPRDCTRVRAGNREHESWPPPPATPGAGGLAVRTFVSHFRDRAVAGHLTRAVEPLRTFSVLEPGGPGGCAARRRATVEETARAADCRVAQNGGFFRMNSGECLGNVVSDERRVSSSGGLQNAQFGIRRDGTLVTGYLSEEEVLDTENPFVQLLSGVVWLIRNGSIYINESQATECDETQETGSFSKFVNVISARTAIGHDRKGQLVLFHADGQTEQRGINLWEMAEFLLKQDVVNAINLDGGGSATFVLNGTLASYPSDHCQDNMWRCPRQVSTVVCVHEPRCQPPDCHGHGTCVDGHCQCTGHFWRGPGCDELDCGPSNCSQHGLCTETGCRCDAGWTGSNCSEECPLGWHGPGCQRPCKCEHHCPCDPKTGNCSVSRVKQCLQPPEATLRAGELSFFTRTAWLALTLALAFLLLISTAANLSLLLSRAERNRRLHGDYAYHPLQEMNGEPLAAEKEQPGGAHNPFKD
inactive: [1] 0.046 | [2] 0.023 | [3] 0.046 | [4] 0.056 | [5] 0.033 | [6] -0.018 | [7] -0.025 | [8] -0.013 | [9] 0.148 | [10] -0.078 | [11] 0.228 | [12] -0.014 | [13] 0.03 | [14] 0.112 | [15] 0.052 | [16] 0.083 | [17] -0.062

NOL11 (UniProt Q9H8H0)
UniProt Q9H8H0, sequence (Q9H8H0 whole entry, looked up): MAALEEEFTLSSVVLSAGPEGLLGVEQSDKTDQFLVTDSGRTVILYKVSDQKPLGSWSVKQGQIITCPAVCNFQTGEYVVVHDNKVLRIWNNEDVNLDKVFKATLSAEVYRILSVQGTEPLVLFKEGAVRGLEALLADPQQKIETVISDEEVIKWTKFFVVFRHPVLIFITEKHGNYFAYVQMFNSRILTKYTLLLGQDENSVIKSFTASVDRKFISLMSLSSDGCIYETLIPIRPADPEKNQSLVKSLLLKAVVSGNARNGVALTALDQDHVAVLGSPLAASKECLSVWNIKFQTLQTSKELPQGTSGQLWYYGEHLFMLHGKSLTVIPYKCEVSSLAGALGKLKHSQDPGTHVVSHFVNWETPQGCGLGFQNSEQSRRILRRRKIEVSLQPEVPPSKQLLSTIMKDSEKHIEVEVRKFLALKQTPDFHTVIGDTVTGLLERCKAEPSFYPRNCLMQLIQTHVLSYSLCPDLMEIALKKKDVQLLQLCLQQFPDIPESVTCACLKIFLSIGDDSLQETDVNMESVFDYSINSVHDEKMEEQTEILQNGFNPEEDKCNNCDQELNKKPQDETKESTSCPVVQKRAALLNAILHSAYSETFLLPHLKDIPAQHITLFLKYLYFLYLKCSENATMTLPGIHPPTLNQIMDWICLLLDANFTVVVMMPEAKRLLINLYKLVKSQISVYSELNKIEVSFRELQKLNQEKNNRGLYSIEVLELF
active: [17] 0.304
inactive: [1] -0.019 | [2] -0.065 | [3] 0.015 | [4] -0.007 | [5] -0.038 | [6] 0.042 | [18] 0.027 | [7] -0.005 | [8] -0.014 | [9] 0.079 | [10] 0.036 | [11] 0.031 | [12] 0.002 | [19] -0.028 | [13] 0.037 | [14] 0.21 | [20] -0.017 | [15] -0.014 | [16] -0.002

NME7 (UniProt Q9Y5B8)
inactive: [1] 0.166 | [2] 0.058 | [3] -0.052 | [4] -0.247 | [5] 0.127 | [6] -0.023 | [18] 0.06 | [7] 0.006 | [8] -0.039 | [9] -0.248 | [10] 0.056 | [11] -0.054 | [12] -0.038 | [19] 0.095 | [13] -0.116 | [14] -0.066 | [20] 0.059 | [15] 0.065 | [17] -0.086

MYO19 (UniProt Q96H55)
UniProt Q96H55, sequence (Q96H55 whole entry, looked up): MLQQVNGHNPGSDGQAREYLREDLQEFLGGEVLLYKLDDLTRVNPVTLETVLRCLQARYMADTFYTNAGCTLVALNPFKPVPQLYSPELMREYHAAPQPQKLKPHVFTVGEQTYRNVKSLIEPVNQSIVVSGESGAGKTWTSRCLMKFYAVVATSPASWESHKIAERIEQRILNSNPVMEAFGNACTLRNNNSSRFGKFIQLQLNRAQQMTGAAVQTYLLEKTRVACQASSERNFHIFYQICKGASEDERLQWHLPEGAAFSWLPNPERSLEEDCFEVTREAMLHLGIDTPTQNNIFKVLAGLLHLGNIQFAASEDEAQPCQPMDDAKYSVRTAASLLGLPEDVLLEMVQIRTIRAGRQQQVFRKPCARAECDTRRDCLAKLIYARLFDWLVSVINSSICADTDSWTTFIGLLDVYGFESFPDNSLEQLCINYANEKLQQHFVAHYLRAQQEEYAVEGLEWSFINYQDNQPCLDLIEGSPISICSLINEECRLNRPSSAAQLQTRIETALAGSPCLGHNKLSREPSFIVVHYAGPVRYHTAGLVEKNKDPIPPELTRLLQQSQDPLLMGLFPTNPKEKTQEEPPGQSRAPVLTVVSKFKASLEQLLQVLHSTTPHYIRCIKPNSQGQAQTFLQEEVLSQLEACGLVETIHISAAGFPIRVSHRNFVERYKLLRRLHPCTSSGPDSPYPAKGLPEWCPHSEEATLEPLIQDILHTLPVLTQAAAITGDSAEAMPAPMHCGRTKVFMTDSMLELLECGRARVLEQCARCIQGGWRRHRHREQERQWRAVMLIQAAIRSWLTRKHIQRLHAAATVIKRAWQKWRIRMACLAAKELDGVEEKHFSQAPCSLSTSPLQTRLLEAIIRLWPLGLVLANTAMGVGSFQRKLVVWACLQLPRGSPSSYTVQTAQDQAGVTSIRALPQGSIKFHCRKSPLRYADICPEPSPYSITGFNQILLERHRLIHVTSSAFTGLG
inactive: [1] 0.032 | [2] -0.047 | [3] -0.103 | [4] -0.114 | [5] 0.011 | [6] 0.093 | [18] 0.027 | [7] 0.07 | [10] 0.014 | [11] -0.11 | [12] 0.168 | [19] 0.115 | [13] 0.079 | [14] -0.06 | [20] 0.176 | [15] 0.014 | [16] -0.198

PAFAH1B3 (UniProt Q15102)
active: [17] 0.305
inactive: [1] 0.028 | [2] 0.091 | [3] 0.029 | [4] 0.017 | [5] 0.148 | [6] -0.038 | [18] 0.085 | [7] 0.061 | [8] -0.058 | [9] 0.032 | [10] -0.041 | [11] 0.008 | [12] -0.119 | [19] 0.009 | [13] -0.137 | [14] -0.055 | [20] -0.078 | [15] 0.023 | [16] 0

MPP1 (UniProt Q00013)
UniProt Q00013, sequence (Q00013 whole entry, looked up): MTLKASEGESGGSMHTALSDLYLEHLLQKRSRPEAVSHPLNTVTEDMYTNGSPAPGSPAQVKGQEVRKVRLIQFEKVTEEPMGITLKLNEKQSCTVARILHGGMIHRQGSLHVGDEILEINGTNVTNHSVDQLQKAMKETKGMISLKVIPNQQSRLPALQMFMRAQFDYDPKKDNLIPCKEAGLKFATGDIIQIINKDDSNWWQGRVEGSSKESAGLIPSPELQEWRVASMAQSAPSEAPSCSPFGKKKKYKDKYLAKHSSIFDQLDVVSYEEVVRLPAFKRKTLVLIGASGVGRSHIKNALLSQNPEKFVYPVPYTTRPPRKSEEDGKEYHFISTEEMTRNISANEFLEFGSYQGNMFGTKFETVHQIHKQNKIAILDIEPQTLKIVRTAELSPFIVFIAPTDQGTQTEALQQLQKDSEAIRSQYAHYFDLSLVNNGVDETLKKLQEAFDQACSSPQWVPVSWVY
inactive: [1] 0.083 | [2] 0.098 | [3] 0.027 | [4] 0.016 | [5] 0.004 | [6] -0.001 | [18] 0.012 | [7] 0.033 | [8] -0.048 | [9] -0.019 | [10] -0.073 | [11] -0.047 | [12] -0.071 | [19] 0.075 | [13] -0.087 | [14] -0.147 | [20] 0.023 | [15] 0.011 | [16] -0.023 | [17] 0.029

MLST8 (UniProt Q9BVC4)
inactive: [1] -0.021 | [2] 0.049 | [3] -0.004 | [4] 0.102 | [5] 0.116 | [6] -0.026 | [7] -0.111 | [8] -0.035 | [9] -0.105 | [10] 0.002 | [11] -0.048 | [12] 0.099 | [13] -0.049 | [14] -0.136 | [15] -0.093 | [16] 0.02 | [17] 0.037

PAFAH1B2 (UniProt P68402)
UniProt P68402, sequence (P68402 whole entry, looked up): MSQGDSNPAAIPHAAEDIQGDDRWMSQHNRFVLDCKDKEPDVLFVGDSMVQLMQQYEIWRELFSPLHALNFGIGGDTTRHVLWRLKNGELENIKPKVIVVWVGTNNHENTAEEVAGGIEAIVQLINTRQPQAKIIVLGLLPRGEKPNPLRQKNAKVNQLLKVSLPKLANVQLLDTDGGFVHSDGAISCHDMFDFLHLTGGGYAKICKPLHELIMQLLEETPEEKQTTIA
inactive: [1] 0.195 | [2] -0.088 | [3] 0.134 | [4] -0.016 | [5] -0.036 | [6] -0.034 | [18] 0.068 | [7] 0.027 | [8] 0.128 | [9] 0.047 | [10] 0.013 | [11] 0.017 | [12] -0.016 | [19] 0.038 | [14] 0.012 | [20] -0.033 | [15] 0.016 | [16] 0.027 | [17] 0.005
active: [13] -0.436

MITF (UniProt O75030)
UniProt O75030, sequence (O75030 whole entry, looked up): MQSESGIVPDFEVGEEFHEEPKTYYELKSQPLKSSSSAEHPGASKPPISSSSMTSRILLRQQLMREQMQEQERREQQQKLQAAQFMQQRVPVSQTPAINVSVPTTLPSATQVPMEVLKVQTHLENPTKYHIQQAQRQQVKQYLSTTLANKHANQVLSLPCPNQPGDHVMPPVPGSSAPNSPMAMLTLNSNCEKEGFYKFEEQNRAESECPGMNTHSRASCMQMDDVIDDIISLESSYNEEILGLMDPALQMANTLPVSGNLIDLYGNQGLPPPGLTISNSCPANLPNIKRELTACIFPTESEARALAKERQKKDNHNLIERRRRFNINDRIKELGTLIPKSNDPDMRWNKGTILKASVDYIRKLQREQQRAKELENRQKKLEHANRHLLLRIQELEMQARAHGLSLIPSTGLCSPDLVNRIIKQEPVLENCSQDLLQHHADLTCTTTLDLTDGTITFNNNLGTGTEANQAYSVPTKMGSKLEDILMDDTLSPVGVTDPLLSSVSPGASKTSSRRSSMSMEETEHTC
active: [14] -0.581
inactive: [1] -0.021 | [2] -0.015 | [4] 0.041 | [5] -0.011 | [7] 0.047 | [10] 0.166 | [12] -0.212 | [15] 0.074 | [16] 0.158

MYSM1 (UniProt Q5VVJ2)
inactive: [6] 0.173 | [18] 0.37 | [10] -0.264 | [11] 0.291 | [19] -0.022 | [20] -0.061 | [15] 0.153

MXRA7 isoform 3 (UniProt P84157)
UniProt P84157, sequence (P84157 whole entry, looked up): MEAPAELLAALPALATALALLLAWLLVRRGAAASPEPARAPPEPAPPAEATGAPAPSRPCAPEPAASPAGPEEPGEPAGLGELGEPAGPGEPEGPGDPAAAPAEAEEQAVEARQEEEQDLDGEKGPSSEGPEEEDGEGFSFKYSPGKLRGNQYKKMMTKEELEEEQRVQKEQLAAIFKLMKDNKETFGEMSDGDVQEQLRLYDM
inactive: [18] -0.08 | [19] -0.031 | [20] 0.151

NAP1L1 (UniProt B7Z9C2)
inactive: [1] 1.01 | [2] 0.122 | [4] -0.051 | [5] 0.156 | [6] 0.175 | [7] -0.178 | [10] -0.147 | [11] -0.04 | [12] -0.058 | [14] 0.359 | [15] -0.052 | [16] 0.111

NOS1AP (UniProt O75052)
inactive: [1] 0.134 | [3] 0.517 | [4] -0.006 | [6] -0.02 | [18] -0.248 | [8] -0.208 | [11] -0.061 | [19] 0.07 | [13] -0.073 | [14] -0.026 | [17] 0.154
active: [9] 1.09 | [20] 1.38

PAFAH2 (UniProt Q99487)
inactive: [1] -0.004 | [2] 0.138 | [4] -0.018 | [5] -0.144 | [6] -0.02 | [18] -0.008 | [7] 0.011 | [8] -0.017 | [9] 0.08 | [10] 0.106 | [11] 0.048 | [12] -0.012 | [19] -0.033 | [14] 0.025 | [20] 0.007 | [15] -0.011 | [17] 0.02

NIPSNAP2 (UniProt C9J7B1)
inactive: [2] -0.171 | [5] -0.16 | [6] 0.057 | [7] -0.138 | [11] 0.052 | [12] -0.389

OVCA2 (UniProt Q8WZ82)
UniProt Q8WZ82, sequence (Q8WZ82 whole entry, looked up): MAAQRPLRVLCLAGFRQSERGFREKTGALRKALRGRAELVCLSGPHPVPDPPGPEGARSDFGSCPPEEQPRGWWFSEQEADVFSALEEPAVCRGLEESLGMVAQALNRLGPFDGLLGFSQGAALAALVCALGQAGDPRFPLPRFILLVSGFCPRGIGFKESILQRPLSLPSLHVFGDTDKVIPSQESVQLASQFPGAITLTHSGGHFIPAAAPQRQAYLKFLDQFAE
inactive: [2] 0.23 | [5] 0.108 | [6] 0.268 | [18] -0.044 | [7] -0.131 | [10] -0.087 | [11] 0.023 | [12] -0.019 | [19] -0.1 | [20] 0.095 | [15] 0.021 | [16] 0.044

NOLC1 isoform 3 (UniProt Q14978)
inactive: [1] 0.002 | [4] 0.183 | [14] 0.151

MTHFD1, A0A384N5Y3
MTHFD1, A0A384N5Y3, sequence (A0A384N5Y3 whole entry, looked up): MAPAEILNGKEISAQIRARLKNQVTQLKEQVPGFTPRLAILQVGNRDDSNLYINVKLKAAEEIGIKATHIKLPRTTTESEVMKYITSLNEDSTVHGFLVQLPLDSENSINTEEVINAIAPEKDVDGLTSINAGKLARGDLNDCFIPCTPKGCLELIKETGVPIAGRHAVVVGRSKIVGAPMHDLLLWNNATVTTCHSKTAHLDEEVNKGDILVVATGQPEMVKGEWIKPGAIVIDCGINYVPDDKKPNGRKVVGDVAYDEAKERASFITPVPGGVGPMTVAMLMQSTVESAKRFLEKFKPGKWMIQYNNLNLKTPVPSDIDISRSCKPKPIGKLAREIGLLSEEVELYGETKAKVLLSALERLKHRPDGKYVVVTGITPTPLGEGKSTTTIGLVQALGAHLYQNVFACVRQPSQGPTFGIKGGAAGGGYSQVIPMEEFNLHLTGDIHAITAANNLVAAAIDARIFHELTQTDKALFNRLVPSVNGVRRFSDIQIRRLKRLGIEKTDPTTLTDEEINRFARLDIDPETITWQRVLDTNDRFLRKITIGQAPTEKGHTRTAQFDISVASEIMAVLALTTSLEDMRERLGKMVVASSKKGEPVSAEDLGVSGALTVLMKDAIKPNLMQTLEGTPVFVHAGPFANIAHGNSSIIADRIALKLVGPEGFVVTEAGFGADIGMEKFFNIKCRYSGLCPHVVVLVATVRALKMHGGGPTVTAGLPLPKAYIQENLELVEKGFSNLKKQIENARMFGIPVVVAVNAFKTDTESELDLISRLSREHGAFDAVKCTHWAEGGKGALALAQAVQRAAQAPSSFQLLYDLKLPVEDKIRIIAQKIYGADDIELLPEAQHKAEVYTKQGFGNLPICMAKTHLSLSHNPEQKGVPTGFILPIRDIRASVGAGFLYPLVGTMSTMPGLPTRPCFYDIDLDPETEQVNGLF
inactive: [2] 0.056 | [3] 0.081 | [5] 0.146 | [6] -0.06 | [18] 0.036 | [7] 0.01 | [8] -0.004 | [9] 0.033 | [11] 0.002 | [12] -0.085 | [19] 0 | [13] -0.034 | [20] -0.008 | [16] -0.024 | [17] 0.049

MSANTD2 (UniProt Q6P1R3)
inactive: [3] 0.012 | [8] -0.081 | [9] -0.052 | [13] 0.047 | [17] 0.012

OXR1 isoform 2 (UniProt Q8N573)
inactive: [2] 0.137 | [3] -0.362 | [5] -0.034 | [18] -0.056 | [7] 0.068 | [8] 0.02 | [9] -0.022 | [10] -0.044 | [12] -0.123 | [19] -0.088 | [13] -0.118 | [20] 0.119 | [15] 0.066 | [16] -0.028 | [17] 0.031

NEU3 isoform 2 (UniProt Q9UQ49)
inactive: [1] 0.164 | [4] 0
active: [14] -0.984

NCOA5 (UniProt Q9HCD5)
inactive: [1] -0.057 | [4] 0.156 | [18] -0.094 | [10] -0.136 | [19] -0.012 | [14] -0.194 | [20] 0.055 | [15] 0.048 | [16] 0.082

P4HA2 (UniProt O15460)
active: [3] -0.548
inactive: [1] -0.075 | [4] 0.034 | [6] -0.025 | [18] -0.02 | [8] -0.016 | [9] -0.035 | [10] -0.072 | [11] 0.168 | [19] 0.038 | [13] 0.045 | [14] -0.017 | [20] 0.062 | [15] 0.06 | [16] 0.039 | [17] 0
